Screening results deposited in PubChem BioAssay by several laboratories.
MMP-13 inhibitor – inhibitors of human MMP13. inhibition, % at 4 µM. P45452. 65,000 compounds, 0.07% hits. MMP-13 fTHP FRET cleavage, Mca fluorescence;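 active = inhibition above the mean of compound-free control plate wells plus 3 SD, cut at about 14% in these data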;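 note: 0% = DMSO wells and 100% = wells with reference MMP-13 inhibitor after basal subtraction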
HER2 expr 66K – lowers expression of human Her2 kinase | P04626 | SKBR-3 HER2 protein level, AlphaScreen, 18-24 h; active compounds read low | HER2 level % of control, % at 10 µM | 65,000 compounds, 0.69% hits;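 active = HER2 level under 5% of the carrier-only control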;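 note: 100% = DMSO carrier and 0% = 500 nM PU-H71 HSP90 inhibitor; lower value means stronger loss of Her2 protein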
SK-BR-3 tox 24h – SK-BR-3 proliferation inhibitors. viability, % at 10 µM. 41,000 compounds, 0.47% hits. SK-BR-3 viability, CellTiter-Glo ATP luminescence, 24 h; active compounds read low. AID 847;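 active = viability at or below the median of all test compounds minus 3 SD, in both replicates if run twice, cut at about 45% in these data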;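 note: 100% = median untreated cell wells and 0% = median positive control drug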
* = called active by the depositor; ? = inconclusive; · = not tested or not shown. Rows were chosen to be rich in hits. Some 0.94% of all compounds tested hit in one or more screens of this group.

SMILES	MMP-13 inhibitor	HER2 expr 66K	SK-BR-3 tox 24h
CC(=O)N1C(=O)c2cccc3cccc(c23)C(=O)N1C(C)=O	-28	159	128
Cc1cc(C)c(S(=O)(=O)N2CCCCC2)c(C)c1-n1ncnn1	4	106	94
CCCn1c(NC(=O)c2cccc(S(=O)(=O)N3CCCC3)c2)nc2ccccc21	-4	-3.3*	·
COc1cccc2cc(C(=O)N3CCN(C/C=C/c4ccccc4)CC3)c(=O)oc12	-4	91	80
Cc1c(C#N)c(N=CN(C)C)c(C(=O)c2ccccc2)n1-c1ccccc1	3	112	·
c1ccc(-n2c(-c3ccncc3)nnc2N2CCOCC2)cc1	4	-3.3*	·
CCn1c(SCC(=O)NCc2ccco2)nc2c1c(=O)n(C)c(=O)n2C	3	107	42*
COc1cc2c(=O)n(Cc3ccco3)c(=O)n(CC(=O)c3cccc(Br)c3)c2cc1OC	-5	34	42*
CCc1nn2cc(-c3ccccc3)nc2s1	0	·	87
COC(=O)c1[nH]c2ccc(C)cc2c1NC(=O)CCN1CCN(C2CCCCC2)CC1	-28	91	94
CC(CC(=O)NCc1ccccc1)C1CCCO1 (stereo unspecified)	4	84	·
Cc1cccc(C)c1NC(=O)CSc1nnc(-c2ccncc2)n1Cc1ccco1	-1	99	90
COC(=O)c1ccccc1NC(=O)C1CC(=O)N(c2ccccc2)C1 (stereo unspecified)	0	92	·
COc1cc(OC)cc(-c2nnc(SCC(=O)N(C(C)C)C(C)C)o2)c1	-5	132	39*
O=C(CN1CCN(C(c2ccccc2)c2ccccc2)CC1)N1CCOCC1	-5	104	·
CCN(CC)c1ccc2cc(C(=O)Nc3ccccn3)c(=O)oc2c1	-7	82	88
COc1ccc(CSc2nnnn2Cc2ccccc2)cc1OC	3	-0.9*	90
CCN1c2ccccc2NC2N=C(OC)C(c3ccccc3)C21 (stereo unspecified)	-5	10	36*
CCOC(=O)c1c(C)oc2c1c(C(c1ccncc1)N1CCOCC1)c(O)c1ccccc12 (stereo unspecified)	4	-12*	·
O=c1[nH]n(CC2COC3(CCCCC3)O2)c(=O)c2ccccc12 (stereo unspecified)	-3	71	85
O=C(Nc1cccc(-c2nc3ccccc3[nH]2)c1)c1cccc(NC(=O)c2ccco2)c1	2	-17*	?
O=S(=O)(CCN1CCN(C(c2ccccc2)c2ccccc2)CC1)C(F)(F)F	-6	-2.0*	79
C/C(N)=C(/C#N)C(=O)CSc1nnnn1-c1ccc(C)cc1C	6	129	·
Cc1cc2c(=O)n(CC(=O)N3CCN(c4ccc(F)cc4)CC3)cnc2s1	-14	92	78
CCCn1c(NCc2ccco2)nc2ccccc21	1	109	95
SMILES	MMP-13 inhibitor	HER2 expr 66K	SK-BR-3 tox 24h
O=C(Nc1cccc2nsnc12)C1CC(=O)N(c2ccccc2)C1 (stereo unspecified)	0	93	42*
CC(C)NS(=O)(=O)c1ccc(OCC(=O)NCc2cccnc2)cc1	1	129	94
CCn1c(SCC(=O)C(C)(C)C)nnc1-c1ccccn1	16*	91	·
COCCn1c(Cc2ccccc2)nnc1SCC(=O)NC(C)(C)C	-2	105	97
Cc1noc(C)c1COc1ccc(C(=O)OCc2nnc(-c3ccc(Cl)cc3)o2)cc1	1	106	·
O=C(CN1C(=O)C2C3C=CC(C3)C2C1=O)NCCN1CCCc2ccccc21 (stereo unspecified)	-1	120	102
CC1(C)N=C(c2cccc(F)c2)C(=O)N1	2	88	·
N=c1sccn1CC(=O)Nc1cccc(Oc2ccccc2)c1	5	121	·
CCN1c2ccccc2NC2C1C(C(C)=O)C(=O)N2c1ccc(Cl)cc1 (stereo unspecified)	-1	59	67
Cc1cc2ccccc2c(=O)n1CC(=O)NCC(=O)N1CCN(c2ccccc2)CC1	-4	91	·
CCOC(=O)CS(=O)(=O)c1nc(-c2ccc(F)cc2)cc(C(F)(F)F)n1	-6	-18*	26*
CCOC(=O)CCS(=O)(=O)c1nc(-c2ccccc2)cc(C(F)(F)F)n1	2	-8.7*	61
CCOC(=O)CS(=O)(=O)c1ccc2ccccc2c1	0	87	105
COc1cc2c(=O)n(Cc3ccco3)c(=O)n(CC(=O)c3ccc(Br)cc3)c2cc1OC	3	52	56
C=CCSc1nc2c(c(=O)n(C)c(=O)n2C)n1CC	1	77	90
CC(C(=O)OCC(=O)Nc1ccc2c(c1)OCO2)N1C(=O)c2ccccc2C1=O (stereo unspecified)	2	99	·
Cc1ccc(S(=O)(=O)c2c(C)nn(C(C)(C)C)c2OC(=O)c2ccco2)cc1	0	84	·
O=c1c2ccccc2nc2n1CC/C2=C/N1CCN(c2cccc(C(F)(F)F)c2)CC1	1	69	87
N#C/C(C(N)=O)=c1/ccc2c(c1)N1C3=C(CCCC3)CC3CCCCC31N=2 (stereo unspecified)	0	-29*	62
Cc1cc2oc(C(=O)N(Cc3ccco3)C3CCS(=O)(=O)C3)cc(=O)c2cc1Cl (stereo unspecified)	-1	71	93
CCn1c(SCC(=O)C(C)(C)C)nnc1-c1cnccn1	5	-19*	·
NC(=O)CSc1nnc2n(-c3ccccc3)c(=O)c3c4c(sc3n12)CCCCC4	-9	11	32*
C/C(=C\C(=O)Nc1nccs1)c1ccccc1	9	72	77
CC(=O)c1cccc(-n2nnnc2SCC(=O)Nc2cccc(NC(=O)c3ccco3)c2)c1	-1	73	100
Cn1c(=O)c2c(nc(CN3CCN(C(=O)c4ccco4)CC3)n2CCc2ccccc2)n(C)c1=O	7	93	84
SMILES	MMP-13 inhibitor	HER2 expr 66K	SK-BR-3 tox 24h
COc1ccc(N(CC(=O)NCc2cccs2)S(=O)(=O)c2cccnc2)cc1	1	109	·
CCOC(=O)c1ccc(NC(=O)NC2CC3CCC(C2)N3Cc2nnnn2C(C)(C)C)cc1 (stereo unspecified)	2	104	·
Cc1oc(-c2ccccc2F)nc1CN1CCC(C(=O)NCCC2=CCCCC2)CC1	2	82	·
N#CC(C#N)=c1ccc2c(c1)N1C3=C(CCCC3)CC3CCCCC31N=2 (stereo unspecified)	6	-28*	106
COc1ccc(CNc2cc(C)nc3ncnn23)c(OC)c1	-2	83	40*
COC(=O)/C(=C1/Oc2cc(C)oc(=O)c2S1)C(F)(F)F	6	-15*	38*
CCCCCCOC(=O)C(C#N)c1nc2ccccc2nc1N1CCCCC1 (stereo unspecified)	2	93	97
COc1cc2c(C#N)c(N3CCN(c4ccccc4OC)CC3)nc(N)c2c(N)n1	-96	-4.0*	66
C=CCn1c(=O)c2ccccc2n2c(SCC(=O)c3ccccc3)nnc12	2	81	68
COc1ccc(-c2nnc(SCC(=O)N3CCC(Cc4ccccc4)CC3)o2)cc1OC	-4	97	103
Cc1cccn2c(=O)c(C=NCc3ccco3)c(Nc3ccc(Cl)cc3)nc12	6	86	·
CC(C)OC(=O)c1cccnc1SCc1cc(=O)n2ccccc2n1	-12	67	·
